Screening data deposited in PubChem by Broad Institute.
Rows were chosen to be rich in hits. Some 2.5% of all compounds tested hit in one or more screens of this group.
U2OS ROS induce: raises reactive oxygen species in U2OS cancer cells. U2OS ROS induction, H2DCF-DA fluorescence. ROS induction (% of piperlongumine), % at 10 µM. 46,000 compounds, 2% hits; in the data active = ROS induction above about 79%, passing the limit was not always enough; inconclusive = no clear call, values can overlap the other calls;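 also: 0% = DMSO vehicle median and 100% = reference compound median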
YB-1 expr inh: YB-1 expression inhibition. delta delta Cp (YB-1 minus CDIP) (no concentration beside the values). U2OS, qRT-PCR YB-1 vs CDIP delta delta Cp, 16 h; hits give high values; zero = DMSO, each unit about twofold. 30,000 compounds, 0.37% hits;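 active = delta delta Cp rounded down to an integer at or above 3, about 3 SD of DMSO wells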;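 also: higher means less YB-1 transcript or more CDIP transcript relative to DMSO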
BJeLR viability: BJeLR cell viability reduction | BJeLR fibroblasts viability, CellTiterGlo ATP luminescence, 48 h; HRASV12, hTERT and SV40 LT/ST transformed | viability loss activity score, % (concentration not given with the values) | 30,000 compounds, 0.64% hits | AID 2275; in the data active = viability loss activity score above about 50%; inconclusive = no clear call, values can overlap the other calls; inactive = below about 35%;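 also: higher score means fewer live cells and less ATP luminescence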
MITF inh: MITF inhibition; TRPM1 promoter luciferase, luminescence, 24 h; inhibition, % (test concentration not listed); 37,000 compounds, 0.28% hits; in the data active = inhibition above about 85%; inconclusive = no clear call, values can overlap the other calls; inactive = below about 68%;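 also: human melanocyte line stably carrying TRPM1 promoter luciferase reporter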
Starred values were filed as active, the others as inactive; ? = inconclusive; nt = no result given.

SMILES	U2OS ROS induce	YB-1 expr inh	BJeLR viability	MITF inh
C[C@@H]1O[C@@H](OC[C@H]2O[C@@H](Oc3ccc(O)cc3)[C@H](O)[C@@H](OC(=O)c3ccc(O)cc3)[C@@H]2O)[C@H](O)[C@H](O)[C@H]1O	-12	-0.14	-7	-1
CC1CCCC[C@H]2C(=O)C=C[C@H](O)[C@@H]2CC(=O)O1 (stereo not given in full)	63	1.4	62*	41
CCCc1ccc(OCC(O)CN2CC(C)OC(C)C2)cc1 (stereo not given)	5	nt	6	nt
Cc1ccc2oc(=O)c(-c3nc4ccccc4s3)cc2c1	-3	nt	7	nt
C=CCNC(=O)[C@H]1[C@@H]2C(=O)O[C@@H](c3ccccc3)[C@@H](c3ccccc3)N2[C@@H](c2ccc(O)cc2)[C@]12C(=O)Nc1ccc(C#CCCO)cc12	-12	0.11	nt	nt
Cc1ccc(CNCc2c(C(=O)O)c(C)n(Cc3ccccc3)c2C)cc1	-12	nt	-2	nt
C=CCNC(=O)[C@H]1[C@@H]2C(=O)O[C@@H](c3ccccc3)[C@@H](c3ccccc3)N2[C@@H](c2ccc(OCCO)cc2)[C@]12C(=O)Nc1ccc(C#CC3(O)CCCCCC3)cc12	49	-0.49	nt	nt
CCOC(=O)c1c(C)n(-c2cccc(C)c2)c2ccc(O)cc12	-4	-0.2	-4	51
COc1ccc(Cn2c(CCC(=O)NCc3ccccc3)nc3cccnc32)cc1	nt	nt	-9	nt
CSc1nncc(-c2ccc(Cl)cc2)n1	-15	nt	-5	nt
Cc1nn(Cc2ccc(C(=O)n3cc(Cl)cn3)o2)c(C)c1Cl	-11	nt	1	nt
C[C@@H]1CN([C@H](C)CO)C(=O)c2cc(NC(=O)CCN3CCOCC3)ccc2O[C@H]1CN(C)S(=O)(=O)c1ccccc1	-9	20*	-2	2
O=C1C2CC=CCC2C(=O)N1Cc1ccccc1 (stereo not given)	-4	nt	-1	nt
CC1=N/C(=C\c2sccc2C)C(=O)O1	94*	-0.21	6	18
CCOC(=O)c1c(CN(C)C)n(-c2ccccc2)c2cc(Br)c(OC)cc12	238*	0.016	8	-14
COc1ccc(S(=O)(=O)N(C)C[C@@H]2Oc3ccc(NS(=O)(=O)c4ccc(F)cc4)cc3C(=O)N([C@@H](C)CO)C[C@@H]2C)cc1	10	19*	-4	7
CC(C)Nc1cnn(C23CC4CC(CC(C4)C2)C3)c(=O)c1Cl	-4	nt	3	nt
O/N=C(\Cn1cncn1)c1ccc(Cl)cc1Cl	8	0.16	-2	-3
C[C@H](CO)N1C[C@H](C)[C@@H](CN(C)Cc2ccc(-c3ccccc3)cc2)Oc2ccc(NC(=O)C3CCCCC3)cc2C1=O	104*	0.11	2	-5
C[C@@H]1CN([C@H](C)CO)C(=O)Cc2cc(NC(=O)c3ccncc3)ccc2O[C@H]1CN(C)Cc1ccc(Oc2ccccc2)cc1	127*	-0.0039	nt	2
COc1ccc(NC(=O)NC2c3ccccc3Oc3ccccc32)cc1OC	-3	nt	2	nt
C=CCNC(=O)[C@H]1[C@@H]2C(=O)O[C@@H](c3ccccc3)[C@@H](c3ccccc3)N2[C@@H](c2ccc(OCCO)cc2)[C@]12C(=O)N(C(=O)OCCOC)c1ccc(C#CC3=CCCCC3)cc12	122*	0.0068	nt	nt
Cc1ccc2c(c1)c1nnc(SCCN3CCOCC3)nc1n2C	4	nt	nt	8
COc1ccc(CN(C)C[C@@H]2OCCCC[C@@H](C)Oc3ccc(NC(=O)c4ccccc4)cc3C(=O)N([C@H](C)CO)C[C@@H]2C)cc1	147*	-0.16	nt	1
C[C@H](CO)N1C[C@H](C)[C@H](CN(C)Cc2ccc(Oc3ccccc3)cc2)Oc2ccc(NC(=O)Cc3ccccc3)cc2C1=O	2	-0.27	2	25
SMILES	U2OS ROS induce	YB-1 expr inh	BJeLR viability	MITF inh
C[C@@H]1CCCCO[C@H](CN(C)CC2CCCCC2)[C@@H](C)CN([C@H](C)CO)C(=O)c2cc(NC(=O)Nc3ccc(C(F)(F)F)cc3)ccc2O1	95*	-0.26	nt	-12
COc1ccc(OCc2nnc3n2N=C(c2ccc(OC)c(OC)c2)C(c2ccccc2)S3)cc1 (stereo not given)	99*	nt	nt	1
C[C@@H]1CN([C@H](C)CO)C(=O)Cc2cc(NS(=O)(=O)c3ccc(F)cc3)ccc2O[C@H]1CN(C)Cc1ccc(-c2ccccc2)cc1	65	0.65	nt	12
O=C(/C=C/c1ccc(O)cc1)OC[C@H]1O[C@@H](Oc2cc(O)c3c(c2)OC(c2ccc(O)cc2)CC3=O)[C@H](O)[C@@H](OC(=O)/C=C/c2ccc(O)cc2)[C@@H]1O (stereo not given in full)	165*	-0.19	3	-19
Fc1cccc2sc(NCc3ccccc3)nc12	nt	nt	0	nt
C=C1C(=O)OC2/C=C(\CO)C(OC(C)=O)C/C=C(/C)CC(OC(=O)/C(C)=C\CO)C12 (stereo not given)	53	4.7*	34	-5
O=C(Nc1ccc([N+](=O)[O-])cc1Cl)c1cc(Cl)ccc1O	-8	0.039	99*	106*
C=CCNC(=O)[C@H]1[C@@H]2C(=O)O[C@@H](c3ccccc3)[C@@H](c3ccccc3)N2[C@@H](c2ccccc2OCCO)[C@]12C(=O)N(C(=O)OCCOC)c1ccccc12	178*	0.09	nt	nt
CCOc1cc(/C=C2/SC(=N)N(c3nccs3)C2=O)ccc1OCCN1CCOCC1	96*	-0.16	18	35
Cc1c(Cl)cccc1NC(=O)c1cccnc1Cl	-3	nt	-1	nt
C=CCNC(=O)[C@@H]1[C@H]2C(=O)O[C@H](c3ccccc3)[C@H](c3ccccc3)N2[C@H](c2ccccc2OCCO)[C@@]12C(=O)Nc1ccc(C#CC3(O)CCCCCC3)cc12	146*	-0.22	nt	nt
Cc1cc(C)n(-c2nc3ccccc3nc2N2CCN(S(=O)(=O)c3cccs3)CC2)n1	nt	nt	0	nt
O=C(CSc1nc2c(sc3ccccc32)c(=O)n1CC1CCCO1)c1ccccc1 (stereo not given)	112*	nt	5	nt
Fc1ccc(Nc2nc(Nc3ccc(F)cc3)nc(N3CCCCC3)n2)cc1	24	nt	0	nt
O=C1CC(N2C(=O)C3CC=CCC3C2=O)C2COC1O2 (stereo not given)	91*	nt	2	nt
C[C@H](CO)N1C[C@H](C)[C@H](CN(C)C(=O)Nc2ccccc2)Oc2ccc(NC(=O)Cc3ccccc3)cc2CC1=O	-2	4.6*	nt	-3
C=CCn1c2ccccc2c2nnc(SCC(=O)c3ccc(Cl)cc3)nc21	70	nt	nt	48
Cn1c2ccccc2c2nnc(SCC(=O)c3ccc(Cl)cc3)nc21	117*	nt	nt	33
C[C@@H]1CN([C@H](C)CO)C(=O)c2cc(N(C)C)ccc2O[C@@H]1CN(C)Cc1ccc(C(=O)Nc2ccccc2N)cc1	37	-0.32	54*	41
COc1ccc(NC2SC(=O)N(Cc3ccccc3)C2=O)cc1 (stereo not given)	3	nt	-13	nt
Cn1cc(C(=O)NCc2cccs2)c(=O)c2cc(S(=O)(=O)N3CCOCC3)ccc21	nt	nt	3	nt
